Results from the supplement of paper PMC9433436.
± gives the standard deviation of the averaged measurements. Over roughly 4,100 sequences, “relative kcat/Km (krel) vs genomic leader AAAGAU” has its median near 1.7; the highest 2% begin near 6.5. The sample as a whole holds a higher share of the highest values than the screen did.

Molecular target: T1, E. coli RNase P holoenzyme (M1 P RNA + rnpA protein) (UniProt P0A7Y8)
T1 sequence: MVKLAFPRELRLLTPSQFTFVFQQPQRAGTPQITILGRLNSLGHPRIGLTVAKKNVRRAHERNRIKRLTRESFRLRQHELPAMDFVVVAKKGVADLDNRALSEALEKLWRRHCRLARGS
Assay: relative kcat/Km (krel) vs genomic leader AAAGAU (relative (reference leader = 1)); higher = faster RNase P cleavage
Procedure: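 HTS-Kin: a pool of ptRNA-Met (21C construct) with all 4096 combinations of 5' leader nucleotides N(-6) to N(-1) was processed in vitro by E. coli RNase P (P RNA + rnpA/C5 protein) under multiple-turnover conditions at 37 C, pH 8, 17.5 mM MgCl2. Residual substrate was Illumina-sequenced at several fractions reacted, and relative kcat/Km (krel) was computed by internal competition kinetics, calibrated to the genomic leader (AAAGAU = 1). The listed hexamer is the varied N(-6)..N(-1) leader (DNA letters), and it sits between a fixed 5' stem-loop flank (GCAUGCACGAAAGUGCGUGCUAUGAA) and the mature tRNA-Met starting GGCUACGUAGCUCAGUUGG. Two technical replicates are averaged.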

[1] = fraction of substrate reacted: ~13-16% (15.68% repeat 1, 13.17% repeat 2)
[2] = fraction of substrate reacted: ~26-29% (28.66% repeat 1, 26.4% repeat 2)
[3] = fraction of substrate reacted: ~9-10% (9.79% repeat 1, 9.1% repeat 2)

Sequence	relative kcat/Km [1]	relative kcat/Km [2]	relative kcat/Km [3]
GTGTAC	2.012 ± 0.0038	3.45 ± 1	1.78 ± 0.16
AGTACT	2.42 ± 0.095	3.74 ± 1.6	2.34 ± 1.3
CTTAAC	2.52 ± 0.82	3.93 ± 1.3	2.53 ± 1.3
TGTTCT	2.58 ± 0.73	4.41 ± 1.8	1.986 ± 0.0021
TCCTCG	2.52 ± 0.14	3.64 ± 0.61	2.35 ± 1.9
CTCCGT	1.79 ± 1.2	2.01 ± 1.7	
GGCGGC		0.914 ± 0.47	
ATGTAC	3.81 ± 0.94	5.39 ± 2.7	3.03 ± 0.37
GTCATG	1.48 ± 0.37	3.5 ± 0.91	
ACTCGT		2.02 ± 1.7	
GAAGAA	2.71 ± 0.3	2.76 ± 0.48	2.23 ± 0.43
ACGCGA	1.29 ± 0.1	2.07 ± 0.28	2.19 ± 0.79
GGTCTT	1.32 ± 0.41	1.72 ± 0.37	
GACCGA	4.27 ± 2.1	6.73 ± 2.8	3.3 ± 0.89
CAGCTA	1.21 ± 0.27	1.85 ± 0.51	1.51 ± 0.56
TTTCAT	5.11 ± 0.89	7.53 ± 3.4	4.15 ± 1.4
TACAAG	2.38 ± 0.42	4.49 ± 1.9	1.6 ± 0.23
CAGGAG		0.626 ± 0.52	0.78 ± 0.77
GTCACA	4.78 ± 1.1	7.01 ± 2.5	3.73 ± 1.8
ACCAAG	0.763 ± 0.21	2.7 ± 0.17	
GCTTAA	2.36 ± 0.11	3.64 ± 0.66	1.72 ± 1

Sequence	relative kcat/Km [1]	relative kcat/Km [2]	relative kcat/Km [3]
CTGTTA	1.44 ± 1.1	2.19 ± 0.06	2.76 ± 1.4
CTCGTC	3.41 ± 0.98	5.19 ± 2	2.68 ± 0.76
CGTTAA	5.04 ± 1.6	7.04 ± 2.8	3.62 ± 0.3
CGCATG		1.43 ± 0.34	
GCCTGC	3.39 ± 0.37	4.68 ± 2.1	2.23 ± 0.7
TCCTTA	4.61 ± 0.54	6.32 ± 2.4	3.84 ± 1.5
ACCGAC	3.17 ± 0.29	4.58 ± 1	2.3 ± 2.1
TATTAG	2.95 ± 0.03	4.43 ± 1.4	2.38 ± 2.3
GAGTTT	1.28 ± 0.17	2.05 ± 0.46	1.6 ± 0.65
TGGCGG		0.962 ± 0.067	0.44 ± 0.28
CCGACA		0.842 ± 0.8	0.997 ± 0.31
GCCTCA	4.02 ± 0.47	5.77 ± 2.1	3.93 ± 1.6
TCCGCC	5.9 ± 0.79	7.97 ± 3.5	4.39 ± 0.68
CGCGTA	1.48 ± 0.56	2.18 ± 0.99	2.07 ± 0.78
TTTCAC	4.95 ± 0.89	6.83 ± 2.6	3.76 ± 1.6
GGATGC	1.71 ± 0.79	2.74 ± 1	1.44 ± 0.27
CTATAC	3.82 ± 0.28	5.86 ± 1.7	3.79 ± 0.8
TACGAG	1.58 ± 0.12	3.95 ± 1.1	
TCTTAT	5.44 ± 1.1	8.21 ± 3.5	4.12 ± 1.9
CAGCAA	2.58 ± 0.032	3.08 ± 1	2.5 ± 1.1
TCACAC	4.7 ± 1.1	5.86 ± 2	3.8 ± 1.1

Sequence	relative kcat/Km [1]	relative kcat/Km [2]	relative kcat/Km [3]
CAAACG	0.172 ± 0.13	0.797 ± 0.69	
AGAAAC	2.7 ± 0.75	3.84 ± 1.5	3.18 ± 0.43
TTCGGA		1.79 ± 1	
TCACGC	3 ± 0.93	4.05 ± 1.5	2.24 ± 0.65
GCCGCC	3.21 ± 1.2	5.43 ± 2.6	2.33 ± 1.2
GTATAT	4.99 ± 0.35	7.89 ± 3.5	3.56 ± 1.5
TACAAC	5.24 ± 0.76	7.11 ± 3	3.75 ± 1.9
CTCCAC	5.88 ± 1.5	7.81 ± 3.1	4.55 ± 1.9
CTCCGA	5.35 ± 1.6	8.07 ± 3.3	4.78 ± 2
CTCAGT	1.91 ± 1.4	2.13 ± 1.4	1.02 ± 0.51
GTGTAA	2.41 ± 1.1	2.94 ± 1.5	1.31 ± 0.75
CATTAA	4.11 ± 0.12	5.92 ± 2	3.66 ± 2.4
GTCTCG	2.35 ± 0.054	4.3 ± 1.1	2.29 ± 1.9
GGATCA	1.04 ± 0.42	1.53 ± 0.71	0.973 ± 0.2
CCCGCA	3.43 ± 1.2	4.58 ± 1.4	3.38 ± 0.43
ATTCTA	2.17 ± 0.23	2.44 ± 0.73	2.57 ± 2.1
TTTGCC	1.79 ± 0.37	2.42 ± 0.16	1.81 ± 0.95
TGGACC	0.618 ± 0.3	0.551 ± 0.0088	0.825 ± 0.51
GCCCAG	0.933 ± 0.79	3 ± 0.76	0.499 ± 0.44
AGTCAC	4.987 ± 0.032	7.1 ± 2.9	4.5 ± 2.3
TTAGAA	2.61 ± 0.03	3.57 ± 1.4	2.72 ± 1.5
